Screening data as filed in PubChem.
Rows were chosen to be rich in hits. Some 1.5% of all compounds tested hit in one or more screens of this group.
IDE inh – inhibitors of human insulin-degrading enzyme in cells; inhibition, % at 5.59 µM; hit rate 0.41% among 320,000; HEK cells, FAbetaB cleavage, fluorescence polarization; P14735;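 active = percent inhibition above the average of all tested compounds plus 3 SD, set per screening campaign, cut at about 16% in these data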;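 note: IDE supplied by intact live HEK cells; FP after avidin binding of uncleaved biotin substrate so inhibition keeps polarization high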
Target sequence (P14735 whole entry, looked up): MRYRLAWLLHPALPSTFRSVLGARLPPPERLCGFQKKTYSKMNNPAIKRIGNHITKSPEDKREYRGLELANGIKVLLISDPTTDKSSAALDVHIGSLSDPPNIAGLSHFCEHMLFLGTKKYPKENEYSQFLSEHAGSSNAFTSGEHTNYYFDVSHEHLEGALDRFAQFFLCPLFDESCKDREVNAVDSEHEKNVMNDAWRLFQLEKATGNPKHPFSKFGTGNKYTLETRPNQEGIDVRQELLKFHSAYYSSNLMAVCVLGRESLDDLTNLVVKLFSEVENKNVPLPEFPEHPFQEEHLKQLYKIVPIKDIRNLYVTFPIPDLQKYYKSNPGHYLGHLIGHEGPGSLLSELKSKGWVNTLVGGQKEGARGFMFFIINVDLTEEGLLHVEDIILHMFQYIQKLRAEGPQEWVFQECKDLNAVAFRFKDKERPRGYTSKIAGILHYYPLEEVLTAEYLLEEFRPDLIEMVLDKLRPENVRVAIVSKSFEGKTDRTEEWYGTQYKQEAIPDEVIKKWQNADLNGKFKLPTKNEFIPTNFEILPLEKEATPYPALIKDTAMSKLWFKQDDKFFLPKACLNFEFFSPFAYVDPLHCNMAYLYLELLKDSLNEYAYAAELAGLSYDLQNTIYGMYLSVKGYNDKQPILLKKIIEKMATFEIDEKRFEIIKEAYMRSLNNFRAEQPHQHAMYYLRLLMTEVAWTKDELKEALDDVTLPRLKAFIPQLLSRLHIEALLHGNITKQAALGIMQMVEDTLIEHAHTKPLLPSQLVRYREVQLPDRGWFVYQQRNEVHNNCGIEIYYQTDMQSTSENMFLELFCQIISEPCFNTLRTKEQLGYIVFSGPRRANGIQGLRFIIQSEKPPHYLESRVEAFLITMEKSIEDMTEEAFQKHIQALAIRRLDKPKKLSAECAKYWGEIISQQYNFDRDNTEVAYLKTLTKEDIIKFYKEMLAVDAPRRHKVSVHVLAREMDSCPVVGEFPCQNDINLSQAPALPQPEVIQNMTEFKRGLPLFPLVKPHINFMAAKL
Cardiac RTF inh – cardiac RTF calcium desensitization. P19429+P45379. IANBD-labeled cardiac RTF, Ca2+ fluorescence. inhibition, % at 7.15 µM. hit rate 0.12% among 340,000. AID 493244;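 active = inhibition above the mean inhibition of all tested compounds plus 3 SD, cut at about 17% in these data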;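 note: assay run at fixed EC70 calcium of 1.6 mM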
CRFBP-R2 block – blocks CRF-induced signaling of the CRF-BP/CRF-R2 complex; HEK293 CRF-R2/CRF-BP, CRF-induced calcium fluorescence; inhibition, % at 11.8 µM; hit rate 0.59% among 350,000;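 active = inhibition of the ligand-induced calcium signal above about 50% at the single tested concentration, limit read from the data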
cardiac RTF act – increases calcium sensitivity of human cardiac regulated thin filaments | P19429+P45379 | IANBD-labeled TnC RTF fluorescence at EC20 calcium; 0% EC20 calcium, 100% full calcium | activation, % at 7.2 µM | hit rate 0.24% among 340,000 | AID 493008;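 active = activation above the mean over all tested compounds plus 3 SD, cut at about 30% in these data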;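 note: rise in fluorescence read as greater calcium sensitivity of cardiac thin filaments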
CRFBP-R2 agonist – CRF-BP/CRF-R2 complex agonism | HEK293 CRF-R2/CRF-BP, calcium dye fluorescence (FLIPR); percent of saturating CRF peptide response | activation, % at 13.2 µM | hit rate 0.46% among 350,000;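 active = activation of at least 50%, plus an integration ratio under a set limit after plate pattern correction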
IDE cell activ – IDE (human) activation, cell-based | activation, % at 5.96 µM | HEK cells, FAbeta-B cleavage, fluorescence polarization; 0% vehicle, 100% cell-free pure enzyme wells | P14735 | AID 493087 | hit rate 0.073% among 340,000;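 active = activation above the mean of all tested compounds plus 3 SD, set per screening campaign, cut at about 17% in these data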
Of the large screens only hits and unclear results are named; the others gave an inactive call; ! = not active in a repeat.

O=C(NCc1ccc(OC(F)(F)F)cc1)c1cccc2c1C(=O)c1ccc(N3CCCC3)cc1S2(=O)=O	CRFBP-R2 agonist 102
O=C1CN(C(=O)COc2c(F)c(F)cc(F)c2F)c2ccccc2N1	none
Cc1ccc2[nH]c3c(N4CCc5ccccc5C4)ncnc3c2c1	IDE inh 62
O=C(CSc1cc(Cl)ccc1Cl)NC1CCCC1	none
C=CCn1c(SCC(=O)NC2(C)CCS(=O)(=O)C2)nc2ccccc21 (centres undefined)	none
CCN(CC)C(=O)CSc1nc2ccccc2c(=O)n1-c1cccc(OC)c1	none
Cc1cccc(NC(=O)c2sc(NC(=O)COc3ccccc3)c(C#N)c2C)c1C	none
Cc1ccccc1NS(=O)(=O)c1cc2c(cc1C)NC(=O)CO2	CRFBP-R2 agonist 60
C=CCn1c(O)c2ccc(C(=O)N=NC(=O)c3ccc(F)cc3)cc2c1O	none
O=C1[C@H](Cc2ccccc2)NCC=CC[C@H](c2ccco2)N1Cc1ccccc1	none (no result: IDE inh)
CCOC(=O)c1sc(NC(=O)CSc2n[nH]c(-c3ccncc3)n2)c(C#N)c1C	CRFBP-R2 block 69.8
CCOC(=O)c1sc(NC(=O)c2cc(-c3ccc(C)cc3)nc3ccccc23)c(C#N)c1C	none
CN(Cc1ccccn1)C(=O)C1CCC(=O)N(Cc2cccc(C(F)(F)F)c2)C1 (centres undefined)	CRFBP-R2 block 53
Cc1cc(OCC(O)CN2CCCC2)cc(C)c1Cl (centres undefined)	none
CCC(=O)NC(C)c1cc(Cl)c2ccccc2c1O (centres undefined)	none
Cc1cccc(-n2c(C)cc(/C=C3\C(=N)N4N=C(CC(C)C)SC4=NC3=O)c2C)c1	CRFBP-R2 agonist 71
Cc1cccc(Nc2nc(C)cc(C)c2C#N)c1	none
CC(C)CCn1nnnc1CN1CCN(c2ccccc2)CC1	IDE cell activ 18
CCc1cccc(NC(=O)CCCn2nc(C)c3c(C)n(-c4ccccc4)nc3c2=O)c1	none
Cc1ccccc1C(=O)c1cccn1CC(=O)NCc1cccc(Cl)c1	none
CCN(CC)c1ccc2c(c1)oc(=O)c1c(Cl)cc(=O)oc12	cardiac RTF act 199.9, CRFBP-R2 agonist 222.9
Cc1ccc(S(=O)(=O)N2CCN(c3ncnc4scc(-c5ccccc5)c34)CC2)cc1	CRFBP-R2 agonist 126.5
CCC(C(=O)NCCN1CCOCC1)n1c2ccccc2c2nc(=O)cc(C)n21 (centres undefined)	CRFBP-R2 block 51.5
CCn1c(C)c(C(C)=O)c(N2CCN(c3ccccc3)CC2)nc1=S	CRFBP-R2 agonist 60.0
Cc1c(N2C(=O)C3C4C=CC(C5CC45)C3C2=O)c(=O)n(-c2ccccc2)n1C (centres undefined)	CRFBP-R2 block 115
COc1ccc(NC(=O)c2cc([N+](=O)[O-])ccc2O)cc1	IDE cell activ 22
CN(Cc1ccncn1)C(=O)C1CCC(=O)N(Cc2cccc(C(F)(F)F)c2)C1 (centres undefined)	none
CN(Cc1cccs1)C(=O)COc1cccc2c1OC(C)(C)C2	none
Cc1ccc(S(=O)(=O)CCC(=O)Nc2nnc(-c3cccs3)o2)cc1	none
Cc1cc(C)cc(OC(=O)COc2ccccc2C)c1	none
COc1ccc(OC)c(CN2CCN(S(=O)(=O)c3ccc(NC(C)=O)cc3)CC2)c1	CRFBP-R2 block 53
CCCn1nc(C(=O)Nc2cc(S(=O)(=O)Nc3ccc(OC)cc3)ccc2O)c2ccccc2c1=O	CRFBP-R2 block 54.4
CC1CN(S(=O)(=O)c2ccc(C(=O)Nc3nncs3)cc2)CC(C)O1 (centres undefined)	IDE cell activ 26
CCN(CC(=O)Nc1cc(S(=O)(=O)N2CCOCC2)ccc1C)Cc1ccccc1	none
CC(Oc1ccc(Br)cc1)C(=O)Nc1ccc(S(=O)(=O)N(C)C2CCN(C)CC2)cc1 (centres undefined)	CRFBP-R2 agonist 95.8
CN(C)CCNC(=O)C(=O)c1c(-c2ccccc2)cc2ccccn12	CRFBP-R2 block 65
CCN(C(=O)COC(=O)c1cccc(S(=O)(=O)N(C)C)c1)c1c(N)n(Cc2ccccc2)c(=O)[nH]c1=O	none (no result: IDE inh)
CCN1C(=O)c2cccc3c(S(=O)(=O)Nc4ccccc4OC)ccc1c23	CRFBP-R2 agonist 129
CN(C)c1ccc(/C=C/c2cc[n+]([O-])cc2)cc1	IDE inh 22.1 (no result: Cardiac RTF inh, CRFBP-R2 block, cardiac RTF act, CRFBP-R2 agonist, IDE cell activ)
CC(C)Cc1ccc(CN2CCCC(NC(=O)CCN3CCCCC3=O)C2)cc1 (centres undefined)	none
O=C(COc1ccccc1)NNC(=S)NC(=O)c1ccc(Cl)cc1Cl	CRFBP-R2 agonist 69.0 (no result: Cardiac RTF inh, cardiac RTF act, IDE cell activ)
Cc1ccccc1C(=O)OCC(=O)NCC1COc2ccccc2O1 (centres undefined)	none (no result: IDE inh)
CCCOc1ccc(-c2c(C(=O)N/N=C(\C)c3ccncc3)nnn2-c2nonc2N)cc1	none
Cc1cccc(C(=O)NNC(=S)NC(=O)c2ccccc2)c1	CRFBP-R2 agonist 148.5
FC(F)(F)c1ccccc1-c1nc(-c2ccncc2)no1	CRFBP-R2 block 57.4
COC(=O)c1c(NC(=O)CN2CCC3(O)CCCCC3C2c2ccccc2OC)sc(C)c1C (centres undefined)	CRFBP-R2 agonist 53
COc1cccc(CC2(CO)CCCN(Cc3cc4ccccc4[nH]3)C2)c1 (centres undefined)	CRFBP-R2 agonist 120.0
O=C1N=C(N2CCOCC2)S/C1=C/c1ccc(-c2ccccc2Cl)o1	none
C#CCOCCOCCOCCNc1nc(N2CCN(C(=O)CCCCCCCCCCNC(=O)Cn3cc(CCCCCN)nn3)CC2)nc(N2CCN(C(=O)CCCCCCCCCCNC(=O)[C@H]([C@@H](C)CC)n3cc(CCCCN=C(N)N)nn3)CC2)n1	IDE cell activ 41.9
O=C1S/C(=C\c2ccc(N3CCOCC3)o2)C(=O)N1c1ccccc1	cardiac RTF act 45.0
COc1ccc(S(=O)(=O)N2CCCCCC2)cc1NC(=O)Cc1n[nH]c(=O)c2ccccc12	none (no result: IDE inh)
O=C(NCc1cc(C(F)(F)F)ccc1Cl)c1cccc2c1C(=O)c1ccc(N3CCCCC3)cc1S2(=O)=O	CRFBP-R2 agonist 53
CC(C)Cc1ccc(C(C)C(=O)Nc2ccccc2O)cc1 (centres undefined)	CRFBP-R2 agonist 77.4
Cc1ccc(CNc2ccc3c(c2)ncn3C(C)C)cc1	CRFBP-R2 agonist 61
COc1ccc(C(CC(=O)O)c2ccc3c(c2)OCO3)cc1 (centres undefined)	CRFBP-R2 block 94
CCCc1nc2sc3ccccc3c(=O)c2c(=O)n1Cc1ccco1	CRFBP-R2 agonist 54.6 (no result: IDE inh)
O=C1C2C3C=CC(CC3)C2C(=O)N1c1ccccc1F (centres undefined)	none
CCOc1ncccc1C(=O)Nc1ccc(C)c(S(=O)(=O)N2CCCCCC2)c1	none
Cc1ccc(C(=O)NC(=S)NNC(=O)c2ccc([N+](=O)[O-])cc2)cc1	CRFBP-R2 agonist 94
CCCCn1c(NC(=O)c2ccccc2)nc2ccccc21	none
Cc1ccc(S(=O)(=O)N2CCN(c3ncnc4scc(-c5ccc(F)cc5)c34)CC2)cc1	none
O=C(O)c1ccccc1-c1ccc(/C=c2\sc3nc4cc(Br)cnc4n3c2=O)o1	Cardiac RTF inh 55, CRFBP-R2 agonist 157
COC(=O)c1sc(NC(=O)c2cc(-c3ccccc3)nc3ccccc23)c(C#N)c1C	CRFBP-R2 agonist 53.9
